Assay outcomes: PubChem BioAssay, several laboratories
An excerpt weighted towards active compounds, which were near 2% of everything screened.
KKLEB tox = cytotoxicity in KKLEB CF airway cells, primary screen, cytotoxicity control for CF NF-kB inhibitor project, cell-based, uHTS, fluorescence assay plates; KKLEB CF airway cells viability, ATPlite luminescence, overnight; active compounds read low; cells stimulated with P. aeruginosa culture filtrate; hit rate 0.36% among 360,000; activity change (cytotoxicity), % at 5 µM;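 active means corrected activity change at or below -50% at 5 µM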
Shn3 3UTR inh = reduction of Shn3 3'UTR firefly luciferase signal, primary screen, Schnurri-3 inhibitor project, cell-based, Clone20 osteoblasts, set 2 | hit rate 0.52% among 360,000 | inhibition, % at 12.5 µM | AID 588674, 2011 | Clone20 osteoblast Shn3 3'UTR firefly luciferase, 24 h;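 active means mean inhibition of at least 75% with every replicate also reaching 75%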;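 further: 0% = median of neutral control wells and 100% = pilot-screen positive control compound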
LGR2 antag = inhibitors of bursicon-induced LGR2 CRE-luciferase signal, primary screen, cell-based, HEK293, CRE-luciferase reporter, bursicon stimulation; Drosophila bursicon receptor LGR2 (rickets); bursicon-stimulated, 4 h; inhibition, % at 9.99 µM; hit rate 0.35% among 380,000;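 active means drop in luminescence signal, shown as inhibition above about 50% in the replicate tests, limit read from the data, passing the limit was not always enough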;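 further: agonist challenge used bursicon conditioned medium at about half maximal strength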
EWS-Fli block = EWS/Fli-driven NR0B1 reporter inhibitors, primary screen, A673 cells, NR0B1 luciferase, luminescence, MLPCN library | viability-normalised | inhibition, % at 12.6 µM | hit rate 0.67% among 350,000 | AID 651661, 2012;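 active means mean inhibition of at least 50% after viability correction, with every replicate also passing that limit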;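 further: firefly luciferase signal divided by Alamar Blue viability fluorescence both relative to DMSO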
CF NFkB inh = inhibitors of PAF-induced NF-kB signaling, primary screen, cell-based, GFP fluorescence, uHTS; inhibition, % at 5 µM; hit rate 0.86% among 360,000; KKLEB NF-kB-GFP reporter, GFP fluorescence overnight;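 active means at least 50% inhibition at 5 µM, scaled per plate between neutral and stimulator controls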;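 further: PAF is a Pseudomonas aeruginosa culture filtrate used as stimulus; plate controls were PAF-stimulated DMSO wells for no effect and unstimulated DMSO wells for full effect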
PAX8 inh HTS = inhibitors of PAX8-driven TPO luciferase reporter, primary screen, RMG-I cells, single concentration. SteadyGlo, 24 h. AID 652154, 2013. inhibition, % at 12.6 µM. hit rate 1.2% among 360,000;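 active means mean replicate inhibition at least 60% with every replicate also reaching 60%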;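 further: luciferase light reporting Pax8 driven TPO promoter activity; plate controls were median of neutral control wells for no effect and mitoxantrone controls for full effect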
* = called active by the depositor; ? = inconclusive; . = not tested or not shown.

SMILES	KKLEB tox	Shn3 3UTR inh	LGR2 antag	EWS-Fli block	CF NFkB inh	PAX8 inh HTS
Clc1ccc2c(NCc3ccccc3)ccnc2c1	-1.6	90.4*	24.7	10.8	5.2	34.9
O=C(Nc1ccc(F)cc1)Nc1cc(OCC(F)(F)F)cc(OCC(F)(F)F)c1	-34.8	90.3*	34.2	.	46.0	82.8*
C[C@@H]1CN([C@H](C)CO)C(=O)c2cccc(NC(=O)Nc3ccc(C(F)(F)F)cc3)c2O[C@H]1CN(C)CC1CC1	.	.	-4.5	2.7	.	78.1*
COCCn1c(C)cc(C(=O)COC(=O)c2cccc(O)c2)c1C	-4.1	53.5	84.8*	40.0	-7.6	39.3
C[C@H]1CN([C@@H](C)CO)S(=O)(=O)c2ccc(C#CC3CC3)cc2O[C@@H]1CN(C)Cc1ccccc1F	.	.	22.1	24.5	.	.
CCOc1ccc(NS(=O)(=O)c2cc(C(=O)NCCN3CCOCC3)ccc2C)cc1	-14.4	92.3*	6.4	-12.9	-16.5	-10.5
CCCOc1ccccc1N/C(N)=N/c1nc(C)cc(C)n1	6.8	30.5	-7.8	-0.5	2.7	-2.6
CCC(C)(C)C1CCc2[nH]nc(C(=O)NC3CCCC3)c2C1 (stereo unspecified)	-1.1	5.1	.	2.0	26.4	-40.6
COCC(=O)N(C)C[C@H]1Oc2ncc(C#Cc3ccc(F)cc3)cc2C(=O)N([C@@H](C)CO)C[C@@H]1C	.	.	-6.2	-14.5	.	.
Cc1ccc(C)c(NS(=O)(=O)c2ccc(-c3cnc(C4CC4)o3)cc2)c1	-7.6	8.9	-19.1	.	47.8	84.8*
Cn1cnc([N+](=O)[O-])c1Sc1nc(N)nc2c1ncn2C1CC(O)C(CO)O1 (stereo unspecified)	8.9	-18.2	-15.7	32.6	1.7	74.1*
NNC(=O)c1nn(-c2ccc(Cl)cc2)cc1O	1.1	-22.8	0.9	-9.5	7.7	71.8*
Cc1noc(C)c1S(=O)(=O)Nc1ccc2c(c1)C(=O)N([C@H](C)CO)C[C@@H](C)[C@@H](CN(C)Cc1ccc(C(F)(F)F)cc1)OCCCC[C@H](C)O2	.	.	7.5	.	.	85.6*
C[C@H](CO)N1C[C@H](C)[C@H](CN(C)C(=O)Nc2ccc(C(F)(F)F)cc2)Oc2c(NC(=O)c3cnccn3)cccc2C1=O	.	.	8.8	0.7	.	-1.8
Cc1ccc(S(=O)(=O)N[C@@H]2CC[C@H](CCn3cc(C4CCCC4)nn3)O[C@@H]2CO)cc1	.	.	-3.1	.	.	13.4
CCOC(=O)c1cn2nc(N3CCCCC3)ccc2n1	-6.1	29.8	88.2*	-115.6	-2.4	40.7
Cc1ccc(S(=O)(=O)N(C)C[C@@H]2Oc3c(NC(=O)CCCCCC(=O)Nc4ccccc4N)cccc3C(=O)N([C@H](C)CO)C[C@@H]2C)cc1	.	.	-9.7	-15.8	.	17.0
CNCc1ccccc1Sc1ccc(O)c(O)c1	10.4	9.7	?	-4.3	3.3	75.9*
O=C(N/N=C/c1ccc([N+](=O)[O-])o1)c1ccc(O)cc1	-4.2	28.6	33.8	64.6*	22.4	18.9
CN1C(=O)c2cc(NC(=O)Nc3ccc(F)cc3)ccc2OC[C@H]2O[C@@H](CC(=O)NC3CCC3)CC[C@H]21	.	.	-6.4	-3.9	.	61.8*
N#CCCn1c(-c2nonc2NC(=O)c2ccccc2Cl)nc2ccccc21	-47.8	14.9	4.9	.	29.0	.
Cc1ccc(S(=O)(=O)N(C)C[C@@H]2OCCCC[C@@H](C)Oc3ccc(NS(=O)(=O)c4ccc(Cl)cc4)cc3C(=O)N([C@@H](C)CO)C[C@H]2C)cc1	.	.	11.2	-16.9	.	67.9*
COCCCN=C1NN=C(c2cc(C)n(Cc3ccco3)c2C)CS1	-8.2	-13.1	-30.0	54.1*	22.5	-35.2
CCCN(C)C[C@@H]1Oc2cc(C#Cc3cccc(F)c3)ccc2S(=O)(=O)N([C@@H](C)CO)C[C@@H]1C	.	.	-3.0	16.9	.	.
Cc1ccc(S(=O)(=O)Nc2ccc3c(c2)C(=O)N([C@H](C)CO)C[C@@H](C)[C@@H](CN(C)S(=O)(=O)c2ccc(Cl)cc2)OCCCC[C@@H](C)O3)cc1	.	.	-1.4	11.4	.	48.8
SMILES	KKLEB tox	Shn3 3UTR inh	LGR2 antag	EWS-Fli block	CF NFkB inh	PAX8 inh HTS
CCN1/C(=C/c2ccc3cc(C)ccc3[n+]2CC)Sc2cc(C)ccc21	-11.0	?	21.7	59.4*	-433.9	88.8*
CCCCn1c(-c2nonc2NC(=O)c2ccccc2Cl)nc2ccccc21	-30.5	89.3*	31.0	-13.7	36.6	21.5
COc1ccc2sc(-c3ccc(S(C)(=O)=O)cc3)c(C#CCO)c2c1	0.0	-18.7	56.6*	-23.2	-12.6	-12.7
O=C(C[C@H]1C[C@H]2c3cc(NC(=O)C4CCOCC4)ccc3O[C@H]2[C@@H](CO)O1)NCc1ccccn1	.	.	6.5	1.8	.	-10.8
CCC(C)c1ccc(NC(=O)c2ccco2)cc1 (stereo unspecified)	-30.9	6.9	52.2*	58.0*	2.8	4.0
CCOC(=O)c1cc2c(N)c(C(=O)c3cc(C#N)c(SC)nc3C)sc2nc1C	-63.7*	17.7	.	.	48.5	.
CC(=O)N1CCN(c2ccc(NC(=O)c3ccc(Br)o3)cc2Cl)CC1	8.0	.	-8.0	-60.7	-14.3	-13.7
CO[C@H]1CC[C@H]2CCN(C)C(=O)[C@H](C)[C@@H](OC)CN(C)C(=O)c3cccc(C#N)c3OC[C@@H]1O2	.	.	4.6	-3.3	.	-9.0
COc1ccc(-c2cn(CC[C@H]3CC[C@H](NC(=O)Cc4ccccn4)[C@H](CO)O3)nn2)cc1	.	.	3.5	-8.4	.	54.9
CN(C)C(=O)c1cccc(-c2ccc([C@H]3[C@H]4CN(C(=O)C5CCC5)CC(=O)N4[C@H]3CO)cc2)c1	.	.	-8.0	9.1	.	.
COc1ccc(NS(=O)(=O)c2ccc(N3CCOCC3)c(NC(=O)C(C)C)c2)cc1	16.3	66.3	-6.9	-0.1	-8.4	8.1
CN1[C@@H]2c3ccc(-c4ccccc4)c(=O)n3C[C@@H]2[C@@H](CO)[C@@H]1C(=O)N1CCc2ccccc2C1	.	.	21.4	4.7	.	68.2*
CCOc1ccc(C(=O)Nc2nnc(SCC(=O)NCC3CCCO3)s2)cc1 (stereo unspecified)	-36.0	7.2	77.5*	64.8*	15.0	-10.3
CO[C@H]1CN(C)C(=O)c2cc(NC(C)=O)ccc2OC[C@@H](C)N(Cc2ccc(F)cc2)C[C@H]1C	.	.	3.6	0.4	.	.
Cc1cc(C)nc(N/N=C/c2ccccc2Cl)n1	-1.7	-36.4	-14.8	-61.9	-8.0	-98.3
Cc1ccc(C(=O)Nc2ccc3c(c2)CCC3)cc1	-24.2	14.5	?	58.9*	-17.2	9.9
O=C(OCCOc1ccc(Cl)cc1)c1cc(S(=O)(=O)N2CCCCC2)ccc1N1CCOCC1	-9.6	89.8*	16.7	16.4	18.6	43.4
O=C(C[C@H]1CC[C@@H]2[C@H](COC[C@H](O)CN2CC2CCCCC2)O1)NCC1CC1	.	.	-1.9	-97.3	.	3.8
